{
  "source": "ChEMBL document CHEMBL4513216",
  "about": "“Probing the Open Global Health Chemical Diversity Library for Multistage-Active Starting Points for Next-Generation Antimalarials” (ACS Infect Dis, 2020)",
  "note": "The campaign covered roughly 69,000 compounds. About 8,600 (12%) showed an effect of 50% or more. This is one part of a sample in which strong results are shown more often than they occur.",
  "data": [
    {"tested_on": "Plasmodium berghei", "test": "Screen against P. berghei liver stage (PbLuc), transformed with Luciferase, at 10uM", "format": "functional, HepG2", "conditions": "tested at 10 uM", "units": {"INHIBITION": "%"}, "values": [
      {"smiles": "Cn1nnc2c1CCN(Cc1nccs1)C2COCc1ccccc1", "note": "(configuration not stated)", "INHIBITION": 15.9},
      {"smiles": "CCn1cc2c(n1)CN(Cc1sccc1C)CC2COCC1CC1", "note": "(configuration not stated)", "INHIBITION": 52},
      {"smiles": "CN(Cc1ccc(OC(F)F)cc1)C(=O)CS(=O)(=O)c1ccc(Cl)cc1", "INHIBITION": 34.7},
      {"smiles": "O=C1CO[C@@H]2CN(C3CCOCC3)C[C@H]2N1Cc1cccc(F)c1", "INHIBITION": 25.2},
      {"smiles": "COc1ccc(CN2CCn3cncc3C2)cc1Cn1cncn1", "INHIBITION": 16.1},
      {"smiles": "CCOCC1CCCN(C(=O)NCc2cn3c(C)cccc3n2)C1", "note": "(configuration not stated)", "INHIBITION": 21.6},
      {"smiles": "O=C(c1ccccn1)N1C[C@H]2CC[C@@H](C1)N(C(=O)CCC(F)(F)F)C2", "INHIBITION": 6.33},
      {"smiles": "CCn1cnnc1CNC(=O)N1CCC(O)CC1", "INHIBITION": 17.4},
      {"smiles": "O=C(Cn1cnnn1)NCC1(O)CCCc2ccccc21", "note": "(configuration not stated)", "INHIBITION": 64.7},
      {"smiles": "CCn1ncc2c1C(COC)CN(S(=O)(=O)N(C)C)C2", "note": "(configuration not stated)", "INHIBITION": 10},
      {"smiles": "Cc1cc2c(=O)n3c(nc2s1)CCN(Cc1c[nH]cn1)CC3", "INHIBITION": 23.2},
      {"smiles": "CN([C@@H]1CCC[C@@H](n2ccnc2)[C@@H]1O)S(=O)(=O)c1cn(C)cn1", "INHIBITION": 13.7},
      {"smiles": "O=C(CC1CN(Cc2ccccc2)CCO1)NCCN1CCOCC1", "note": "(configuration not stated)", "INHIBITION": 56.5},
      {"smiles": "Cn1cccc1C(=O)N[C@H]1CN(Cc2ccoc2)[C@@H]2CCCO[C@H]12", "INHIBITION": 34.9},
      {"smiles": "COCCN1C[C@@H]2CN(c3ncccn3)C[C@@H]2C1=O", "INHIBITION": -14.6},
      {"smiles": "Cc1nc(C2CCCN(C(=O)c3cc(Cl)c[nH]3)C2)sc1C", "note": "(configuration not stated)", "INHIBITION": 40.9},
      {"smiles": "CC(C)CNc1nc2c(cc1C(=O)NCC1CC1)CCNCC2", "INHIBITION": 94.5},
      {"smiles": "COc1ccc(C2CCCN2C(=O)NCCCn2cccn2)cc1", "note": "(configuration not stated)", "INHIBITION": 56},
      {"smiles": "CCC[C@H]1CN(S(=O)(=O)c2ccc(-c3c(C)noc3C)s2)C[C@@H]1N", "INHIBITION": 72.6},
      {"smiles": "O=C(CCN1CCc2[nH]nc(C(F)(F)F)c2C1)Nc1ccccc1", "INHIBITION": 61.1},
      {"smiles": "CCC(NC(=O)COC)c1ccccc1OCC(=O)N1CCCC1", "note": "(configuration not stated)", "INHIBITION": -4.65},
      {"smiles": "O=c1oc(-c2cccs2)nn1CC(O)c1ccc2c(c1)CCC2", "note": "(configuration not stated)", "INHIBITION": 59.4},
      {"smiles": "CS(=O)(=O)Cc1nc(CN2CCc3ccccc3CC2)cs1", "INHIBITION": 56.5},
      {"smiles": "COc1ncccc1CN1CCc2[nH]cnc2C1CCSC", "note": "(configuration not stated)", "INHIBITION": 33.4},
      {"smiles": "Cc1cc(-c2cnc(N3CCSCC3)nc2-c2ccc(C)s2)on1", "INHIBITION": 47.1},
      {"smiles": "COC(=O)CC1CCCCN1CC(=O)NCCc1ccc(F)cc1", "note": "(configuration not stated)", "INHIBITION": 38.5},
      {"smiles": "CC1N(C)C(=O)COC12CCN(Cc1nccs1)CC2", "note": "(configuration not stated)", "INHIBITION": 69.7},
      {"smiles": "O=C1COc2c(cccc2C(=O)N2CCCC(n3cccn3)C2)N1", "note": "(configuration not stated)", "INHIBITION": -4.94},
      {"smiles": "Cc1ccc(C(=O)N2CCCC(n3cccn3)C2)cc1S(C)(=O)=O", "note": "(configuration not stated)", "INHIBITION": 23.95},
      {"smiles": "COc1cccc(C(=O)N2C[C@@H]3CC[C@H]2CN(Cc2cscn2)C3)c1", "INHIBITION": 7.3},
      {"smiles": "CCn1nc(C)c2nc(C(C)C)nc(NCCCn3ccnc3)c21", "INHIBITION": -13.085},
      {"smiles": "COc1cc(CN2CC(=O)N(c3ccc(C)cc3)CC2C)cc(OC)c1", "note": "(configuration not stated)", "INHIBITION": 46.6},
      {"smiles": "CNC(=O)c1cccnc1NCc1ccc(-n2cccn2)cc1", "INHIBITION": 26.4},
      {"smiles": "CC(CN1CC[C@@H]2CCCC[C@@H]2C1)n1cnc2ccccc21", "note": "(some centres not stated)", "INHIBITION": 3.58},
      {"smiles": "COCCN(C)C[C@@H]1CN(C(=O)c2cccc(C(F)(F)F)c2)C[C@@H]1CO", "INHIBITION": 23.5},
      {"smiles": "Cn1ncc2c1CCCN(C(=O)C1CCCC1)C2", "INHIBITION": 22.75},
      {"smiles": "Cc1cnn(CC2CN(Cc3nc4ccccc4n3C)CCO2)c1", "note": "(configuration not stated)", "INHIBITION": -43.6},
      {"smiles": "COc1ccc(-c2cccc(CC3(C(=O)O)CCOCC3)c2)cc1", "INHIBITION": 29.2},
      {"smiles": "COc1c(CNC2CCc3c(Cl)cccc32)c(C)nn1C", "note": "(configuration not stated)", "INHIBITION": 36.3},
      {"smiles": "O=S(=O)(C1CC1)N1CC[C@]2(C[C@@H](Oc3ccccn3)CO2)C1", "INHIBITION": 17.3},
      {"smiles": "O=C(NCCCn1ccnc1)N1CCN(c2cccs2)CC1", "INHIBITION": 12.2},
      {"smiles": "CCc1nccn1-c1nccnc1C1CCCN(C(=O)COC)C1", "note": "(configuration not stated)", "INHIBITION": 48.4},
      {"smiles": "O=C(O)c1cnc(-c2cccc3c2CCNC3)c(Cl)c1", "INHIBITION": 2.15},
      {"smiles": "Cc1nc(N2Cc3cnn(Cc4ccc(F)cc4)c3C2)no1", "INHIBITION": 12.8},
      {"smiles": "O=C(c1cc2cc(F)ccc2[nH]1)N1CCCCC1Cn1cccn1", "note": "(configuration not stated)", "INHIBITION": -12.2},
      {"smiles": "N#Cc1cccnc1N1CCCN(C(=O)CCc2nccs2)CC1", "INHIBITION": -19.4},
      {"smiles": "Cn1cccc1C(=O)N1CC[C@@H]2[C@@H]1CC(=O)N2CC1CCOCC1", "INHIBITION": 51.2},
      {"smiles": "CC(=O)NCC(=O)N1Cc2cc(C#N)ccc2C1c1cnco1", "note": "(configuration not stated)", "INHIBITION": 65.9},
      {"smiles": "Cn1ccnc1CNC(=O)CCc1cccc(F)c1", "INHIBITION": -0.35},
      {"smiles": "CCn1c(C)nnc1SCCNC(=O)c1cnc(C(C)(C)C)nc1O", "INHIBITION": 23.6},
      {"smiles": "CCN(CC)CCN1CCO[C@H]2[C@@H](OCc3ccncc3)CC[C@@H]21", "INHIBITION": 29},
      {"smiles": "O=C(N[C@@H]1CCC[C@@H](N2CCOCC2)[C@@H]1O)c1cc2ccccc2[nH]1", "INHIBITION": -3.31},
      {"smiles": "CC(C(=O)N1CCCN(Cc2ccc(C#N)cc2)CC1)n1cccn1", "note": "(configuration not stated)", "INHIBITION": 19.583},
      {"smiles": "CC(=O)N1CCCC(c2ccc(CO)c(-c3c(C)noc3C)n2)C1", "note": "(configuration not stated)", "INHIBITION": 18.4},
      {"smiles": "Cc1ncc2c(n1)CN(Cc1nc(-c3cccs3)no1)CC2", "INHIBITION": 28.8},
      {"smiles": "Cc1ncc(-c2ccnc(NCCc3ccc(F)cc3)n2)c(=O)[nH]1", "INHIBITION": 72.3},
      {"smiles": "Cc1ccc(S(=O)(=O)NC(CO)CC(C)C)cc1N(C)C", "note": "(configuration not stated)", "INHIBITION": 31.7},
      {"smiles": "Cc1cnc(NC(=O)c2csc(NCC(C)C)n2)s1", "INHIBITION": 83.8},
      {"smiles": "CNC(=O)N1CCC2(CC1)CNc1ccc(F)cc12", "INHIBITION": 10.5},
      {"smiles": "CCn1cc(NC(=O)CCc2ccc3c(c2)OCCCO3)cn1", "INHIBITION": 55.5},
      {"smiles": "Cc1cc(CN2CCC(CNS(=O)(=O)c3ccccc3Cl)CC2)c(C)o1", "INHIBITION": 30.7},
      {"smiles": "Cc1nc[nH]c1C(=O)N1CCCC2(C1)C(=O)N(C)c1ccccc12", "note": "(configuration not stated)", "INHIBITION": 9.57},
      {"smiles": "CCS(=O)(=O)N1CC[C@@H]2[C@H](CC1)N(Cc1cccc(C)n1)CCS2(=O)=O", "INHIBITION": 49.7},
      {"smiles": "Cc1ccc(C(=O)N2CCO[C@H]3[C@H](OCCN(C)C)CC[C@@H]32)o1", "INHIBITION": -26.1},
      {"smiles": "O=S(=O)(Cc1ccccc1F)NCCN1CCOCC1", "INHIBITION": -11.9},
      {"smiles": "CC(C)CCC(=O)NC(C)c1nnc2n1CCCCC2", "note": "(configuration not stated)", "INHIBITION": 53.8},
      {"smiles": "CN1CC(=O)N(c2cccnc2)Cc2c(NC3CC3)ncnc21", "INHIBITION": 41.6},
      {"smiles": "CC(C)CNC(=O)CNC(=O)Nc1cccc(Cl)c1-n1cccn1", "INHIBITION": -29.2},
      {"smiles": "CCOc1ncccc1CNC(=O)Nc1ccccc1", "INHIBITION": 31.3},
      {"smiles": "O=C(NCc1cccnc1)[C@@H]1C[C@H]2[C@H](CCN2c2ncccn2)O1", "INHIBITION": 73},
      {"smiles": "Cc1noc(CCNC(=O)NCC(=O)NCc2ccccc2)n1", "INHIBITION": -176},
      {"smiles": "CC1(C)CN(Cc2csc(CS(C)(=O)=O)n2)Cc2ccccc21", "INHIBITION": 60.8},
      {"smiles": "OC1(CN2CCCCC2)CCN(c2cccc(C(F)(F)F)n2)C1", "note": "(configuration not stated)", "INHIBITION": 46.7},
      {"smiles": "COCCN1CCc2c(cnc(-c3ccccc3)c2C(=O)O)C1", "INHIBITION": 36.4},
      {"smiles": "Cc1nccnc1N1Cc2cnn(Cc3ccc(F)cc3)c2C1", "INHIBITION": 39.1},
      {"smiles": "CCCc1cncnc1N1CCC(NCc2cc3ccccc3[nH]2)CC1", "INHIBITION": 88.2},
      {"smiles": "CCc1nc(C(=O)N2CCN(CC)CC2)nn1-c1ccccc1Cl", "INHIBITION": 4.52},
      {"smiles": "c1cncc(-c2ccc3c(c2)CCC32CCN(Cc3nccs3)CC2)c1", "INHIBITION": 57.1},
      {"smiles": "O=C1CCN(C(=O)NCCCc2ccc(Cl)cc2Cl)CCN1", "INHIBITION": -12.1},
      {"smiles": "CC(C)c1cc(NC(=O)CN2CCCC(Cn3cncn3)C2)on1", "note": "(configuration not stated)", "INHIBITION": 5.58},
      {"smiles": "COc1cccc2ccc(CN3CCN(c4ncccn4)CC3)nc12", "INHIBITION": 39.8},
      {"smiles": "CCC(C)[C@H](N)c1nnc(SCC(=O)Nc2cc(C)ccc2C)o1", "note": "(some centres not stated)", "INHIBITION": 22.2}
    ]}
  ]
}
